Measurements from PubChem BioAssay AID808 (Columbia University Molecular Screening Center, 2007).
The campaign covered roughly 93,000 compounds. About 180 (0.19%) were called active. This excerpt belongs to a sample that is enriched for actives. Unmarked numbers belong to inactive results.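 How the source made its calls: active means activation above the screen mean plus 3 SD, with well images confirming the hit on visual review (cut at about 28% in these data, passing the limit was not always enough); inconclusive means activation above that limit but images do not confirm it; inactive means activation not above that limit.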

assay: potentiators of TNFa-induced VCAM1 expression, primary screen, imaging, HUVEC, TNFa stimulus, immunofluorescence (AID 808); conditions: HUVEC TNFa-stimulated VCAM-1 immunofluorescence, high-content imaging; at 2 µM; stronger effect = higher value; scaled per plate to unstimulated/TNFa-only wells;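 further: signal is the number of cytoplasmic VCAM-1 stained grains per positive cell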

Point of comparison: `O=C1c2ccccc2C(=O)c2c1cccc2N1CCN(Cc2ccccc2)CC1`, activation 8.5%. Against it:
- CSc1nnc2c(n1)OC(c1cn(C)c3ccccc13)N(C(C)=O)c1ccccc1-2 (configuration not stated) — lower, -5%
- CSc1ccc(CCNC(=O)C2CCN(c3nnc(-n4cccc4)s3)CC2)cc1 — lower, -2.8%
- O=C(Cn1cnc2c(nnn2Cc2ccc(F)cc2)c1=O)NCc1ccc2c(c1)OCO2 — lower, -6.6%
- Cc1ccc(N2C(=O)c3ccccc3C2(O)c2ncc[nH]2)cc1 (configuration not stated) — lower, -0.7%
- CCOC(=O)c1ccc(NC(=O)CS(=O)(=O)c2cn(CC)c3ccccc23)cc1 — lower, -6.9%
- COc1ccc2c(c1)C=CC1(O2)N(CCO)c2ccccc2C1(C)C (configuration not stated) — lower, 1.4%
- O=C(Nc1nccs1)C1CCN(S(=O)(=O)c2ccc(Cl)c(C(F)(F)F)c2)CC1 — lower, -9.5%
- O=c1c2ccccc2nc2n1C(CSCc1cccc(C(F)(F)F)c1)CS2 (configuration not stated) — lower, -7.9%
- O=C(NCc1ccco1)c1sc2cccc(F)c2c1Cl — lower, 0.7%
- Oc1ccc2nc(Cc3ccccc3)[nH]c2c1 — lower, 5.6%
- CC(C)NC(=O)c1ccccc1S(=O)c1ccccc1C#N (configuration not stated) — lower, -0.6%
- Cc1cc(Nc2ccccc2)n(CCC#N)n1 — lower, -2.1%
- COc1ccc(CC(=O)Nc2sc(Cc3ccccc3)c(C)c2C(N)=O)cc1 — lower, 8.4%
- Cn1c(=O)n(C)c2cc(CNc3ccc(N4CCOCC4)c(C(=O)O)c3)ccc21 — lower, -26.1%
- Brc1ccc(-c2nnc(-c3ccccc3)o2)o1 — higher, 20.5%
- O=[N+]([O-])c1ccccc1OCCCCN1CCCCC1 — lower, -6.6%
- CCOc1ccccc1Nc1nnc(SCc2ccc(C(=O)OC)o2)s1 — lower, -4.9%
- O=C(CSc1nc2ccccc2o1)N1CCN(c2ccc(Cl)cc2)CC1 — lower, 6.9%
- COc1ccc(-c2nnc(SCC(=O)NC3CCCCC3)o2)cc1OC — lower, -87.2%
- CC1(C)Cc2cccc(OCC(N)=O)c2O1 — lower, -5.6%
- COc1ccc(-c2cc(C(F)(F)F)nc(SCCC(=O)NCc3ccco3)n2)cc1 — lower, -32.5%
- O=S(=O)(c1cccs1)N1CCN(Cc2ccccc2)CC1 — lower, 6.9%
- CCOC(=O)c1c(N=CN(C)C)c(C#N)c2n1CCCC2 — lower, -8.6%

For `CCOc1cc(-c2cc(-c3ccc(OC)cc3)nc(N)c2C#N)ccc1O`, the activation was 32.6% (active).
In the case of `CC1(C)CC(=O)C=C(N2CCCC2)C1`, the activation is reported as 79% (active).
In the case of `COc1ccc(OC)c(N=Cc2c(O)[nH]c3ccccc23)c1`, the activation is reported as 41.3% (active).
